Screens as filed in PubChem BioAssay.
DT40 TDP1 no CPT – qHTS for Inhibitors of human tyrosyl-DNA phosphodiesterase 1 (TDP1): qHTS in cells in absence of CPT; actives 15% (n = 420,000); AID 686978, 2013; DT40 Tdp1-/- hTDP1 cells, no CPT, ATP luminescence, 48 h; Potency, µM (doses to about 46.2 µM), for inactives: at the top dose activity change, negative = growth inhibition, hits mostly inhibitors; note: potency is the fitted concentration of half-maximal effect; % is set by controls: 0 for no effect and ±100 for the full control effect; nearly all actives have a fitted effect of over 55% in size
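Compound effects on proliferation are scored in DT40 Tdp1-/-;hTDP1 cells in the absence of CPT. ATP levels (CellTiter-Glo luminescence) are recorded after a ≥48 hr, 37 °C incubation.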
DT40 TDP1 CPT – qHTS for Inhibitors of human tyrosyl-DNA phosphodiesterase 1 (TDP1): qHTS in cells in presence of CPT. chicken DT40 Tdp1-/-;hTDP1 cells + 20 nM CPT, ATP luminescence, 48 h. Potency, µM (series often up to 46.2 µM), without a hit: at the highest dose activity change, negative = growth inhibition, usual class: inhibitors. actives 12% (n = 420,000). AID 686979, 2013; note: potency is the fitted concentration of half-maximal effect; % is set by controls: 0 for no effect and ±100 for the full control effect; nearly all actives have a fitted effect of over 55% in size
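Chicken DT40 Tdp1-/- cells complemented with human TDP1, 400 cells/well, exposed to compounds plus 20 nM camptothecin for at least 48 h at 37 C; viability read as ATP content by CellTiter-Glo luminescence.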
D3 ag – qHTS of D3 Dopamine Receptor Agonist: qHTS | actives 0.58% (n = 410,000) | AID 652048, 2013 | D(3) dopamine receptor (Homo sapiens), P35462 | D3R DiscoveRx beta-arrestin cells, luminescence, 90 min | max activation, %; in the data active = max activation above about 30%; note: 0% is about no effect
Target sequence (P35462 whole entry, looked up): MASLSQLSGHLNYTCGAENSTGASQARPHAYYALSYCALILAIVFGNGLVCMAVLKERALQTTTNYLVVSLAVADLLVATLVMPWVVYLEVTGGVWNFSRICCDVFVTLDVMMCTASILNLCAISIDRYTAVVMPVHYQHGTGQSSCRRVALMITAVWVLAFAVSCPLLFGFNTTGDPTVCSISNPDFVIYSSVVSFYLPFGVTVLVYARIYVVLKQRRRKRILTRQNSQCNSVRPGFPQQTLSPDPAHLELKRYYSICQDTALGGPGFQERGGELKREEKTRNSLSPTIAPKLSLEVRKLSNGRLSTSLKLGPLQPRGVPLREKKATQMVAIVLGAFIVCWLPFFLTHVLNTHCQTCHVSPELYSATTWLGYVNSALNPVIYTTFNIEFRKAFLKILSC
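Cells at 1500/well, incubated overnight, then treated with pinned compounds (dopamine as control) for 90 min at 37 degrees C. DiscoveRx reagent added for 30 - 60 minutes at room temperature; luminescence read.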
ClpP mod – qHTS Assay for Activators of ClpP. ATP-dependent Clp protease proteolytic subunit (Bacillus subtilis (strain 168)), P80244. purified B. subtilis ClpP, FRET peptide cleavage, 20 min. Potency, µM (top dose mostly 57.5 µM), for the others: at the highest dose activity change, negative = active. actives 1.9% (n = 340,000); active = well fitted falling curve with a large enough effect; inconclusive = small, poorly fitted or top-dose-only effect; inactive = no such curve, though single readings can be large or run the other way; note: potency is the fitted concentration of half-maximal effect; the source files actives as falling curves though it sought activators and does not explain the sign; nearly all actives have a fitted effect of over 65% in size
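ClpP 10 microg/mL final, pH 8 Tris/KCl buffer with BSA, glycerol, Tween-20; compound pinned in; FRET-FV substrate; RT 20 min; Ex320/Em430; ΔFRET vs ADEP 5.8 microM, DMSO, no enzyme.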
IL-1B inflam inh – qHTS for Inhibitors of Inflammasome Signaling: IL-1-beta AlphaLISA Primary Screen; THP-1 LPS/ATP IL-1B secretion, AlphaLISA, 16 h; stronger effect = lower value; activity change, % at 57.5 µM; actives 4.7% (n = 360,000); AID 743279, 2014; in the data active = activity change below about -50%; inconclusive = mostly about -30% to -49%; note: % is set by controls: 0 for no effect and ±100 for the full control effect
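THP-1 cells pretreated 1 hr with compounds (up to 57.5 uM final), then stimulated with LPS (250 ng/mL final) plus ATP (1.25 mM final); secreted IL-1B measured by AlphaLISA after 16 hr, decreased signal indicating inhibition.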
DRD3 antagonist – qHTS of D3 Dopamine Receptor Antagonist: qHTS. D(3) dopamine receptor (Homo sapiens), P35462. D3R cells, DiscoveRx beta-arrestin luminescence, antagonist mode; stronger effect = lower value. max response, negative = inhibition, %. actives 2.5% (n = 360,000). AID 652054, 2013; in the data active = max response below about -50%; inconclusive = no clear call, values can overlap the other calls; note: % is set by controls: 0 for no effect and ±100 for the full control effect
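Cells plated overnight at 1500 cells/well, then exposed to library compounds with dopamine controls for 90 minutes at 37 degrees C. DiscoveRx reagent added for 30–60 minutes at room temperature; luminescence read, quantitative HTS format.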
Starred values were filed as active, the others as inactive; ? = inconclusive; nt = no result given; [ ] = remark or other dose. Most compounds without a hit are left out; they make up all but 21% or so of the library. Unless noted, calls come from the whole dose curve; as a rule, active = well fitted inhibition curve with a large enough effect; inconclusive = small, poorly fitted or top-dose-only effect; inactive = flat fitted curve, though single readings scatter.

SMILES	DT40 TDP1 no CPT	DT40 TDP1 CPT	D3 ag	ClpP mod	IL-1B inflam inh	DRD3 antagonist
CN(C)S(=O)(=O)c1ccc(N2CCCC2)c(C(=O)Nc2nc3ccc(F)cc3s2)c1	-29.7%	-21.0%	-1.7	-11.0%	-50.9*	-15.0
COc1cc(/C=C2/C(=O)CNC2=O)ccc1O	29.1%	3.7%	-1.7	0.8%	25.5	1.0
O=C(NNC(=O)C12CC3CC(CC(C3)C1)C2)c1ccccc1O	8.2µM*	8.2µM*	-3.1	?	11.0	27.5
CCn1c(=O)n(CC)c2cc(N3CCCC3)c(NC(=O)c3c(F)cccc3F)cc21	11.6µM*	?	-2.7	-7.5%	20.1	-6.2
CC1CCCC(C)N1C(=O)CSc1nnc(-c2c[nH]c3ccccc23)o1 (configuration not stated)	16.4µM*	?	-1.8	-1.3%	-16.0	6.9
CN1C(=O)c2cccc3c(S(=O)(=O)N(C)C)ccc1c23	-6.2%	-0.7%	2.8	nt	-6.2	18.4
CCOC(=O)/C=C/c1ccc2c(c1)S(=O)(=O)N(c1cccc(OC)c1)[C@H]2CC(=O)OCC	?	?	-20.7	-0.2%	-4.9	0.0
COc1ccccc1-c1cnc(C(O)c2ccc(C)cc2)[nH]1 (configuration not stated)	18.4µM*	-27.1%	-4.5	-8.2%	0.0	7.1
COC(=O)c1[nH]c(C)c(/C(O)=C2\C(=O)C(=O)N(CCN3CCOCC3)C2c2ccc(C)o2)c1C (configuration not stated)	10.8%	0.5%	5.5	-2.2%	-3.7	6.5
COc1ccc([C@@]2(O)c3c(ccc(CC=C(C)C)c3O)NC(=O)[C@@H]2OC)cc1	11.4%	-16.2%	-8.6	-2.1%	-4.3	16.4
CC(C)C(=O)N1CCN(c2ccc(NC(=O)c3ccc([N+](=O)[O-])o3)cc2)CC1	11.6µM*	2.06µM*	-7.0	nt	-104.0*	?
CCNc1ncc2nc(-c3ccccc3)c(=O)n(-c3ccc(OC)cc3)c2n1	0.517µM*	7.31µM*	nt	nt	nt	nt
C=CCC1C=CCC(CC=C)N1C(=O)c1ccccc1[N+](=O)[O-] (configuration not stated)	?	13µM*	2.3	1.1%	-18.5	16.6
CCOC(=O)c1sc(SC)c2c1CCCC2=O	-5.0%	-3.5%	25.6	1.5%	18.9	12.1
Cc1ccc(-c2onc3ccc(C4OCCO4)cc23)cc1	-21.4%	1.3%	2.5	nt	-17.9	14.8
O=C1CCC/C=C\C[C@H](CC(=O)N(CCO)Cc2ccccc2)C(=O)N2CCC[C@@H]2CO1	-14.2%	-2.5%	7.5	-0.8%	10.5	9.2
O=C1CNC(=S)N1c1nc(-c2ccccc2)cs1	-9.9%	-4.8%	2.1	nt	-8.7	-1.9
Cc1ccc(S(=O)(=O)N(CC(=O)Nc2ccccc2C(=O)O)c2ccccc2C)cc1	?	1.2%	2.1	nt	44.7	4.3
O=C(COC(=O)c1cc(-c2cccs2)nn1-c1ccccc1)Nc1cccc([N+](=O)[O-])c1	-29.7%	2.7%	-5.8	nt	20.3	3.4
O=C(Nc1ccc(Cl)cc1Cl)[C@@H]1CC=C[C@@H]2CCN(C3CC3)C(=O)[C@@H]21	?	?	nt	2.4%	nt	nt
CC(=O)Nc1cc(-c2cccc(NS(C)(=O)=O)c2)cn2c(-c3ccc(F)c(Cl)c3)cnc12	23.1µM*	?	2.1	-28.4%	nt	42.9
